We go through 14 molecules from ChEMBL document CHEMBL2218924, “A broad activity screen in support of a chemogenomic map for kinase signalling research and drug discovery” (Biochem J, 2013).

Unmarked numbers belong to inactive results. How the calls were made is not given here.

For one assay, the target named is Serine/threonine-protein kinase Nek7 (Homo sapiens) (UniProt Q8TDX7). The settings on record: at 1 µM.
Chain of Serine/threonine-protein kinase Nek7 (Homo sapiens) (Q8TDX7 whole entry, looked up): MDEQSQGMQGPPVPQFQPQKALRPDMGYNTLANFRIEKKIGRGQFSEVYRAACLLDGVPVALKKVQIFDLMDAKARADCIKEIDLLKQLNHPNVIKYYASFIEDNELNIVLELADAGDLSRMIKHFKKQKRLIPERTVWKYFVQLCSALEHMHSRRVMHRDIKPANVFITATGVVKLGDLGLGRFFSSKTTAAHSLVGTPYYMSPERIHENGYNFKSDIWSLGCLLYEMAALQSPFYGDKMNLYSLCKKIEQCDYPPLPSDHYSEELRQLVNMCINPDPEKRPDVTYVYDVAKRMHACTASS
Turning to `c1cc(-c2cnn3cc(-c4ccc(OCCN5CCCCC5)cc4)cnc23)ccn1`, the residual activity was 106%. In the case of `N/C(=N\[N+](=O)[O-])N/N=C\c1ccc(-c2cccc([N+](=O)[O-])c2)o1`, the residual activity was 93%. With `O=c1[nH]c2ccccc2n1C1CCN(Cc2ccc(-c3nc4cc5[nH]cnc5cc4nc3-c3ccccc3)cc2)CC1`, the residual activity is 111%. Still for that read-out and setting: the same measure for `O=C1Nc2ccc3ncsc3c2/C1=C/c1c[nH]cn1`: 84%. As to `CC(C)[C@H](CO)Nc1nc(Nc2cccc(Cl)c2)c2ncn(C(C)C)c2n1`, the residual activity was 102%. Regarding `CCc1nc(-c2ccc(OC)cc2)[nH]c1-c1ccncc1`, the residual activity is 106%. Same read-out and setting: the same measure for `COC(=O)[C@@]1(O)C[C@H]2O[C@]1(C)n1c3ccccc3c3c4c(c5c6ccccc6n2c5c31)C(=O)NC4`: 103%; for `COc1cc2ncnc(Nc3ccc(OCc4ccccc4)cc3)c2cc1OC`: 98%; for `C[S+]([O-])c1ccc(-c2nc(-c3ccc(F)cc3)c(-c3ccncc3)[nH]2)cc1` (stereo unspecified): 101%.

Take `CC(C)(C)c1cc(C=C(C#N)C#N)cc(Br)c1O`: the residual activity was 114%. On the same count and under the same terms, for `O=[N+]([O-])/C=C/c1ccc2c(c1)OCO2` the value was 99%; for `O=C1c2ccccc2-c2nc3nnnn3nc21`, 116%; for `COc1ccc2c(c[n+](C)c3c4cc5c(cc4ccc23)OCO5)c1OC`, 100%.

A further assay shares this target. The settings on record: at 10 µM.
With `c1cc(-c2cnn3cc(-c4ccc(OCCN5CCCCC5)cc4)cnc23)ccn1`, the residual activity was 104%. As for `N/C(=N\[N+](=O)[O-])N/N=C\c1ccc(-c2cccc([N+](=O)[O-])c2)o1`, the residual activity was 90%.

As to `O=c1[nH]c2ccccc2n1C1CCN(Cc2ccc(-c3nc4cc5[nH]cnc5cc4nc3-c3ccccc3)cc2)CC1`, the residual activity was 69%. Same read-out and setting: for `O=C1Nc2ccc3ncsc3c2/C1=C/c1c[nH]cn1` the value was 63%; for `CCc1nc(-c2ccc(OC)cc2)[nH]c1-c1ccncc1`, 104%. Still for that read-out and setting: the same measure for `COC(=O)[C@@]1(O)C[C@H]2O[C@]1(C)n1c3ccccc3c3c4c(c5c6ccccc6n2c5c31)C(=O)NC4`: 95%; for `COc1cc2ncnc(Nc3ccc(OCc4ccccc4)cc3)c2cc1OC`: 89%; for `C[S+]([O-])c1ccc(-c2nc(-c3ccc(F)cc3)c(-c3ccncc3)[nH]2)cc1` (stereo unspecified): 116%. With `CC(C)(C)c1cc(C=C(C#N)C#N)cc(Br)c1O`, the residual activity was 116%. On the same count and under the same terms, the same measure for `O=[N+]([O-])/C=C/c1ccc2c(c1)OCO2`: 114%; for `CCn1cnc2c(Nc3cccc(Cl)c3)nc(N[C@@H]3CCCC[C@@H]3N)nc21`: 112%; for `O=C1c2ccccc2-c2nc3nnnn3nc21`: 105%. Still for that read-out and setting: the same measure for `COc1ccc2c(c[n+](C)c3c4cc5c(cc4ccc23)OCO5)c1OC`: 137%.

In general, residual activity refers to the signal under treatment as a percentage of the control signal.
